From PubChem BioAssay (Tox21)
Inconclusive results are not listed. Activity calls are given as the source filed them. Unless noted, calls come from the whole dose curve; as a rule, active = well fitted curve in the direction sought with a large enough effect in the repeat runs; inconclusive = weak or mixed curves; inactive = no such curve, though single readings can be large; an effect the other way counts as inactive or inconclusive.

What was measured:
[1] = qHTS RealTime-Glo MT Cell Viability Assay in HEK293 cells - 8 hour (AID 1224887); note: top concentration of the series differs between compounds; nearly all actives have a fitted effect of over 50% in size
Summary of the method: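 600 HEK293 cells per well, dispensed already mixed with RealTime-Glo MT reagents. Compound dosing came 5 h later. The same wells were read for luminescence at 0, 8, 16, 24, 32 and 40 h of exposure at 37 C.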

[2] = A CellTox Green Cytotoxicity Assay to monitor cytotoxicity in HEK293 cells - 16 hour (AID 1224888); note: nearly all actives have a fitted effect of over 35% in size
Summary of the method: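 Dead-cell fluorescence measured kinetically: asymmetric cyanine dye, HEK293, 600 cells/well, 5 h settle, 23 nL cpd/DMSO, 37 C, reads 0–40 h every 8 h.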

[3] = qHTS RealTime-Glo MT Cell Viability Assay in HepG2 cells - 0 hour (AID 1224889); note: nearly all actives have a fitted effect of over 50% in size
Summary of the method: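 Compound treatment began 5 h after plating HepG2 cells (600/well) with NanoLuc luciferase and prosubstrate. Plates stayed at 37 C for 40 h; luminescence was captured at six time points, 0 h through 40 h.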

[4] = A CellTox Green Cytotoxicity Assay to monitor cytotoxicity in HepG2 cells - 8 hour (AID 1224890); note: nearly all actives have a fitted effect of over 45% in size
Summary of the method: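 First, HepG2 cells (600/well) mixed with reagent were plated; second, after 5 h at 37 C they received compounds via pintool; third, fluorescence was measured at 0 h through 40 h at 8 h intervals.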

[5] = qHTS assay to identify small molecule antagonists of the estrogen receptor alpha (ER-alpha) signaling pathway using the BG1 cell line in the presence of 0.1 nM 17-beta-estradiol - cell viability counter screen (AID 1259241); note: nearly all actives have a fitted effect of over 40% in size
Summary of the method: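 Live-cell protease activity (CellTiter-Fluor fluorescence, 30 min) was read in the same wells after VM7Luc4E2 cells had been exposed to compounds with 0.1 nM 17beta-estradiol for 22 hr at 37C.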

[6] = qHTS assay to identify small molecule antagonists of the androgen receptor (AR) signaling pathway using the MDA cell line in the presence of 0.5 nM R1881 - cell viability counter screen (AID 1259242); note: nearly all actives have a fitted effect of over 45% in size
Summary of the method: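 qHTS format. MDA-kb2 (MMTV-luc, AR/GR responsive) + cpd + 0.5 nM R1881 final, 16 hr 37C/0% CO2 → CellTiter-Fluor 30 min → fluorescence intensity.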

[7] = qHTS assay to identify small molecule phospholipidosis (PLD) inducers (AID 1259344; active = well fitted curve in the direction sought with a large enough effect; an effect the other way counts as inactive or inconclusive)
Summary of the method: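 Phospholipid accumulation was scored by imaging: fixed, Hoechst-counterstained HepG2 cells stained with LipidTOX Red after 24 h compound exposure at 37 C. Read-outs were pit count and pit intensity per well or per cell, with amiodarone and DMSO controls.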

[8] = qHTS assay to identify small molecule HDAC inhibitors (AID 1259364);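 note: wild-type HCT-116 cells with endogenous class I/II HDAC activity; top concentration of the series differs between compounds; nearly all actives have a fitted effect of over 45% in size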
Summary of the method: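 Quantitative high-throughput format: overnight-seeded HCT-116 cells got compounds for 2 hr at 37C; HDAC-Glo I/II reagent added, 30 min RT, luminescence measured.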

[9] = qHTS assay to identify small molecule HDAC inhibitors - cell viability counter screen (AID 1259365); note: series mostly up to about 92 µM; nearly all actives have a fitted effect of over 50% in size
Summary of the method: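 HCT-116 (wild type), 1,500 cells/well, overnight 37C/5% CO2; compound in DMSO 2hr; CellTiter-Glo 30min RT; luminescence read.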

[10] = biological target: Estrogen receptor (Homo sapiens) (UniProt P03372); assay: qHTS assay to identify small molecule antagonists of the estrogen receptor alpha (ER-alpha) signaling pathway using the BG1 cell line in the presence of 0.1 nM 17-beta-estradiol (AID 1259244); note: nearly all actives have a fitted effect of over 50% in size
Estrogen receptor (Homo sapiens), sequence (P03372 whole entry, looked up): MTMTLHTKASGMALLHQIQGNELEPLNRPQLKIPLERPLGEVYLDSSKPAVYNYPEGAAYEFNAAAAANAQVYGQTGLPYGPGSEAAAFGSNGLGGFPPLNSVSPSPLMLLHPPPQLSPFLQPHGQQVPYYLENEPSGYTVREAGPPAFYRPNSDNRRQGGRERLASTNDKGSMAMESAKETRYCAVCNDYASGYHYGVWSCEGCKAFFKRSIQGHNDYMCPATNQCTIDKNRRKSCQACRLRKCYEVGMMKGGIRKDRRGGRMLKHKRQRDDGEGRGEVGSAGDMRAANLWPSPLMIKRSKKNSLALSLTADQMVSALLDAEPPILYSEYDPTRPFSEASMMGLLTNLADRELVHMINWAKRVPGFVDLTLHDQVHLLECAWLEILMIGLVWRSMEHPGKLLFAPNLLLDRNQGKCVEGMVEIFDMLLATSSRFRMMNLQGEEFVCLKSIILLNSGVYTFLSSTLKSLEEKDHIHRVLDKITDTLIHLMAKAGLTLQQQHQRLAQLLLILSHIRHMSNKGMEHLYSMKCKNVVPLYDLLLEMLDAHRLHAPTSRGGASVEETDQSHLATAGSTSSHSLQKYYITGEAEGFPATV
Summary of the method: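 Reporter is a stably transfected luciferase under four estrogen responsive elements in VM7Luc4E2 cells expressing native full-length ER-alpha; inhibition of 0.1 nM (final) 17beta-estradiol-driven signal over 22 h is read by luminescence.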
% is set by controls: 0 for no effect and ±100 for the full control effect.

Cc1ncc([N+](=O)[O-])n1CC(O)CCl (stereo not drawn)
inactive: Potency [1] | Potency [2] | Potency [3] | Potency [4] | Potency [5] | Potency [6] | outcome [7] | Potency [8] | outcome [9]

COc1ccc(OC)c(NC(=O)CC(C)=O)c1
inactive: Potency [1] | Potency [2] | Potency [3] | Potency [4] | Potency [5] | Potency [6] | Potency [8] | outcome [9]

C/C=C(\C)C(=O)OCC/C=C\CC
inactive: Potency [1] | Potency [2] | Potency [3] | Potency [4] | Potency [5] | Potency [6] | Potency [8]

O=C(O)C(=O)Nc1cccc(-c2nn[nH]n2)c1
inactive: Potency [1] | Potency [2] | Potency [3] | Potency [4] | Potency [5] | Potency [6] | outcome [7] | Potency [8] | outcome [9]

CC(C)=CC(C)(C)C
inactive: Potency [1] | Potency [2] | Potency [3] | Potency [4] | Potency [5] | Potency [6] | Potency [8] | outcome [9]

CCOC(=O)CCc1ccccc1
inactive: Potency [1] | Potency [2] | Potency [3] | Potency [4] | Potency [5] | Potency [6] | Potency [8] | outcome [9]

Cc1ccc(S(=O)(=O)NC(=O)NC2CCCCCCC2)cc1
inactive: Potency [1] | Potency [2] | Potency [3] | Potency [4] | Potency [5] | Potency [6] | outcome [7] | Potency [8] | outcome [9]

NS(=O)(=O)c1ccccc1OC(F)(F)F
inactive: Potency [1] | Potency [2] | Potency [3] | Potency [4] | Potency [5] | Potency [6] | Potency [8] | outcome [9]

FC(F)(F)c1ccc(Cl)cc1Cl
inactive: Potency [1] | Potency [2] | Potency [3] | Potency [4] | Potency [5] | Potency [6] | Potency [8] | outcome [9]

O=C(CN1CCN(Cc2ccc3c(c2)OCO3)CC1)N1c2ccccc2Sc2ccccc21
inactive: Potency [1] | Potency [2] | Potency [3] | Potency [4] | Potency [5] | Potency [6] | outcome [7] | Potency [8] | outcome [9]

CC(=O)OCCCc1ccccc1
inactive: Potency [1] | Potency [2] | Potency [3] | Potency [4] | Potency [5] | Potency [6] | Potency [8]

COc1cc2c3cc1Oc1cc(ccc1O)C[C@@H]1c4c(cc(OC)c(O)c4Oc4ccc(cc4)C[C@@H]3N(C)CC2)CC[N+]1(C)C
inactive: Potency [1] | Potency [2] | Potency [3] | Potency [4] | Potency [5] | Potency [6] | outcome [7] | Potency [8] | outcome [9]

CC1(N)CCC(C(C)(C)N)CC1 (stereo not drawn)
inactive: Potency [1] | Potency [2] | Potency [3] | Potency [4] | Potency [5] | Potency [6] | Potency [8] | outcome [9]

COc1cc(C=O)ccc1OC(=O)C(C)C
inactive: Potency [1] | Potency [2] | Potency [3] | Potency [4] | Potency [5] | Potency [6] | Potency [8]

Cc1ccccc1N1CCN(CCc2nnc3n2CCCC3)CC1
inactive: Potency [1] | Potency [2] | Potency [3] | Potency [4] | Potency [5] | Potency [6] | outcome [7] | Potency [8] | outcome [9]

CCCC(C)CC (stereo not drawn)
inactive: Potency [1] | Potency [2] | Potency [3] | Potency [4] | Potency [5] | Potency [6] | Potency [8] | outcome [9]

Cc1ccc2c(c1)c1c3n2CCNC3CCC1 (stereo not drawn)
inactive: Potency [1] | Potency [2] | Potency [3] | Potency [4] | Potency [5] | Potency [6] | Potency [8] | outcome [9]

Nc1ccnc(=O)[nH]1
inactive: Potency [1] | Potency [2] | Potency [3] | Potency [4] | Potency [10] | Potency [8] | outcome [9]

Cc1ccccc1C(=O)N1CC/C(=N\OS(=O)(=O)O)c2ccc(Cl)cc21
inactive: Potency [1] | Potency [2] | Potency [3] | Potency [5] | Potency [6] | Potency [10] | PLD induction [7] -2.19% [at 7.66 µM] | Potency [8]

Cc1cccc(NC(=S)N(C)C)c1
inactive: Potency [1] | Potency [2] | Potency [3] | Potency [4] | Potency [8] | outcome [9]

O=P(O)(O)OCC(O)CO (stereo not drawn)
inactive: Potency [1] | Potency [2] | Potency [4] | Potency [5] | Potency [6] | Potency [10] | outcome [7] | Potency [8] | outcome [9]

CC(C)CCO
inactive: Potency [1] | Potency [2] | Potency [4] | Potency [5] | Potency [6] | Potency [10] | Potency [8] | outcome [9]

CCCCCC(=O)OCC
inactive: Potency [1] | Potency [2] | Potency [4] | Potency [5] | Potency [6] | Potency [10] | Potency [8] | outcome [9]

CCCOCCOCCOCCO
inactive: Potency [1] | Potency [2] | Potency [3] | Potency [4] | Potency [6] | Potency [10] | Potency [8] | outcome [9]
